Measurements: PubChem BioAssay (NCI)
The panel holds about 83,000 compounds, 20% with a hit somewhere; the sample as a whole holds those more often.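 Cells were grown in 96-well plates and exposed to the test compound at a single concentration for 48 hours; results are reported as percent growth, with values below 10 considered active.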 A number with no mark means an inactive call. Active and inactive are the calls of the source.

Assays:
Test in all cases: NCI-60 one-dose screen, 48 h (100 = growth as untreated, 0 = no growth, -100 = all killed)
Settings in all cases: 10 µM unless noted
[1] = test system: T-47D breast
[2] = test system: BT-549 breast
[3] = test system: MDA-MB-435 melanoma
[4] = test system: SW-620 colon
[5] = test system: MCF7 breast
[6] = test system: HCT-116 colon
[7] = test system: HCC-2998 colon
[8] = test system: KM12 colon

| Compound | growth [1] | growth [2] | growth [3] | growth [4] | growth [5] | growth [6] | growth [7] | growth [8] |
| --- | --- | --- | --- | --- | --- | --- | --- | --- |
| O=C(N/N=C/[C@@H](O)[C@H](O)[C@H](O)CO)c1ccc(NC(=O)c2cccnc2)cc1 | 96.1% | 99% | 104% | 98.9% | 92.6% | 103% | 117% | 102% |
| O=C1COCCN1c1ccc(NCc2cn(C(=O)c3ccc(Cl)cc3)c3ccccc23)cc1 | -12.7% (active) | 41.9% | 92.6% | 40.4% | 10.1% | 7.09% (active) | 91% | 97.1% |
| O=c1ccc(N=Nc2ccccc2)ccc1Cl | 42.4% | 135% | 40.6% | -3.18% (active) | 17.6% | 13.7% | 35% | 74.6% |
| c1ccc(-c2nc3nonc3nc2-c2ccccc2)cc1 | 61.6% | 56.2% | 43.1% | 82.3% | 60.9% | 62.5% | 95.4% | 74.4% |
| CC(=O)Oc1ccccc1C(=O)N=C1[Se]CCCN1C(=O)c1ccccc1OC(C)=O | 85.2% | -97.2% (active) | -18.9% (active) | 88.4% | 15.7% | -8.29% (active) | 104% | 30.5% |
| CC(C)(C)NC(=O)C(OC(=O)c1cccc(Cl)c1)c1ccc(Cl)cc1 (stereo unspecified) | 96.8% | 82.9% | 107% | 103% | 95.8% | 74.7% | 107% | 100% |
| COc1ccc(OC)c(/C=C/c2nnc(Nc3ccccc3)o2)c1 | 80.4% | 97.1% | 89.1% | 113% | 98.3% | 103% | 102% | 89% |
| Cc1ccc(/C=C(\C#N)n2nc3cccc(F)c3n2)cc1 | 74% | 102% | 51.1% | 94.3% | 54.1% | 70.7% | 105% | 68.2% |
| Clc1ccc2c(c1)N(CCCN1CCCC1)c1ccccc1S2 | 57.8% | 66.5% | -35.9% (active) | 26.2% | 6.29% (active) | 26.5% | 32% | 44.6% |
| COc1c(B(O)O)cc(F)cc1-c1nc2ccc3[nH]ncc3c2c2c1CCCC2 | 14% | -35.5% (active) | 16.4% | 5.71% (active) | 4.26% (active) | 3.48% (active) | 5.31% (active) | -3.54% (active) |
| CCOC(=O)c1cn2ncnc(Oc3ccc(NC(=O)NCCN(CC)CC)c(Cl)c3)c2c1C | 45.4% | 81.9% | 9.11% (active) | 28.7% | 58.1% | 36.5% | 68.3% | 96.4% |
| COc1cc(C2CC(c3ccc(N(C)C)cc3)=NN2C(C)=O)cc(OC)c1OC (stereo unspecified) | 31.7% | 45.1% | -65.6% (active) | 10.7% | 11.5% | 20.6% | 24.9% | 10.8% |
| NCCCNc1nc2ccccc2c2c(=O)c3cc(C(F)(F)F)ccc3sc12 | 27.2% | 87.7% | -80.9% (active) | -74.5% (active) | -49.4% (active) | -70.4% (active) | -84.6% (active) | -76.7% (active) |
| COc1nc2ccccc2cc1-c1nc2c(cnn2-c2ccc(Br)cc2)c(=O)[nH]1 | 24.2% | 50% | -74.8% (active) | 19.5% | 22.1% | 23.1% | 51.1% | 18.3% |
| c1cc(-c2nnc(SSc3ncnc4nc[nH]c34)o2)ccn1 | 42.3% | 51.7% | 16% | 34.6% | 23% | 16.6% | 10.3% | 45.8% |
| COc1cccc2nc3n(c12)C(c1c(F)cccc1F)SC3 (stereo unspecified) | 104% | 108% | 106% | 106% | 104% | 93.8% | 99.9% | 100% |

| Compound | growth [1] | growth [2] | growth [3] | growth [4] | growth [5] | growth [6] | growth [7] | growth [8] |
| --- | --- | --- | --- | --- | --- | --- | --- | --- |
| O=C(Nc1c2ccccc2nc2ccccc12)c1ccccc1CN1C(=O)c2ccccc2C1=O | 33.4% | 76.2% | 30.3% | 15.5% | 10.3% | 16.1% | 41.4% | 26% |
| COc1cc(/C=C/c2c(C(C)=O)c(C)nc3ccccc23)cc(OC)c1OC | 39.7% | 48.4% | -0.529% (active) | 29.6% | 19.3% | 23.9% | 54.8% | 29.1% |
| CCCCC1CCCC12NC(=O)NC2=O (stereo unspecified) | 91.7% | 95.1% | 109% | 102% | 105% | 99.4% | 96.9% | 106% |
| COc1nc2ccc(C)cc2cc1-c1nc2c(cnn2-c2ccccc2)c(=O)[nH]1 | 81.9% | 89.6% | 8.39% (active) | 58.5% | 50.6% | 67.2% | 96.3% | 70.6% |
| COc1cccc(/C=C2\C=C(c3ccccc3)N(Cc3ccccc3)C2=O)c1 | 59.8% | 69.7% | -32.3% (active) | 43.5% | 32.5% | 48.3% | 66.6% | 53.4% |
| COc1cc(OCc2cccc(-c3ccc(C(O)c4nccs4)cc3)c2C)cc(OC)c1CNCCNC(C)=O (stereo unspecified) | 90.8% | 102% | 98.5% | 97.8% | 89.9% | 94% | 124% | 101% |
| CCOC(=O)c1c(C)oc2ncnc(N3CCN(C(=O)COc4ccc(C(C)(C)C)cc4)CC3)c12 | 47.7% | 54.3% | 99.8% | 99.8% | 83% | 75.2% | 104% | 89.9% |
| N#Cc1c(Nc2cccc(Cl)c2)sc(C(=O)c2cc3cc(Cl)ccc3o2)c1N | 73.7% | 113% | 86.3% | 18.2% | 70.2% | 72.4% | 105% | 34.5% |
| Cc1cc2[nH]c(=O)c3c4ncccc4cn3c2cc1C | 56.5% | 105% | 11.1% | -26.9% (active) | 11.6% | -77.1% (active) | 13.7% | 25.1% |
| COc1c(N2CC3CCCN(C(C)=O)C3C2)c(F)cc2c(=O)c(C(=O)N[C@H]3C(O)[C@@H](O)C(CO)O[C@H]3O)cn(C3CC3)c12 (stereo partly specified) | 99.9% | 115% | 105% | 105% | 101% | 108% | 115% | 102% |
| CCN1C(=O)N(CC)C2Nn3c(s/c(=C\c4ccc([N+](=O)[O-])cc4)c3=O)=NC21 (stereo unspecified) | 40.2% | 95.2% | 61.9% | 60.2% | 11% | 18.2% | 101% | 97.8% |
| Cc1ccccc1C(=O)NN | 102% | 106% | 111% | 113% | 102% | 108% | 95.4% | 112% |
| CC([C@H]1CCC2C3CCC4C[C@@H](NC=O)CC[C@]4(C)C3CC[C@@]21C)N(C)C (stereo partly specified) | -40.6% (active) | 30.7% | -46.1% (active) | -71.5% (active) | -23.1% (active) | -66.2% (active) | -67.2% (active) | -21.1% (active) |
| Cc1ccc(-c2nc(N3CCN(C(=O)c4ccc(OC(F)(F)F)cc4)CC3)c3ccccc3n2)cc1 | 61.7% | 91.9% | 92.5% | 97% | 92.9% | 85.3% | 97.1% | 93% |
| Fc1cc(-c2nnc3sc(-c4ccc(Cl)cc4Cl)nn23)c(Cl)cc1Cl | 68.4% | 79.4% | 94.3% | 81.7% | 83.7% | 45.9% | 93% | 96% |
| COc1ccccc1/C=C1\Oc2cc(OCCN3CCC(Cc4ccccc4)CC3)ccc2C1=O | 85.8% | 85.4% | 91.1% | 69.1% | 80.1% | 73.9% | 37.9% | 91.7% |
